# “And” between values parts separate entries of the source, which are not always exact repeats. Identical values can stand only once. Values without a mark were called inactive. The source made the active and inactive calls.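 How the source made its calls: active means compounds killing one labelled cell type while sparing the other, by normalised counts and ratio limits, not self-fluorescent; inactive means the rest.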 Peptide text beside a SMILES is read from it.
# Assay: EMT-state selective cytotoxicity in co-culture – imaging, PC-3E GFP, TEM4-18 mCherry, primary screen (AID 1345086);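 further: normalised mesenchymal count divided by normalised epithelial count so high means epithelial killing; cells exposed to compound for 72 h before imaging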
# Conditions: PC-3E GFP / TEM4-18 mCherry co-culture, imaging cell counts; at 1 µM; actives lie on both sides; counts scaled to control wells, 1 = unselective
row,SMILES,red/green cell ratio (normalised)
1,O=C(Nc1ccc([N+](=O)[O-])cc1Cl)c1cc(Cl)ccc1O,0.66
2,CNC[C@H](O)c1cccc(O)c1,1.3
3,O=NN(CCCl)C(=O)NCCCl,1.04
4,COc1ccnc(CS(=O)c2nc3ccc(OC(F)F)cc3[nH]2)c1OC (stereo not drawn),1.07
5,COc1ccc2cc3[n+](cc2c1OC)CCc1cc2c(cc1-3)OCO2,0.81
6,CN(Cc1cc(Br)cc(Br)c1N)C1CCCCC1,1.35
7,O=C(NC(Cc1cc(=O)[nH]c2ccccc12)C(=O)O)c1ccc(Cl)cc1 (stereo not drawn),1.12
8,NC(=O)NO,1.09
9,Cc1ccc(S(=O)(=O)NC(=O)NN2CC3CCCC3C2)cc1 (stereo not drawn),0.84
10,OC[C@H]1O[C@@H](O[C@@H]2[C@@H](CO)O[C@](O)(CO)[C@H]2O)[C@H](O)[C@@H](O)[C@H]1O,1.2
11,NNc1nncc2ccccc12,1.11
12,CCOC(=O)C(C)(C)Oc1ccc(Cl)cc1,0.94
13,CC(=O)Oc1ccccc1C(=O)O,0.84
14,NC(=O)c1ncn([C@@H]2O[C@H](CO)[C@@H](O)[C@H]2O)n1,0.68
15,CN(C)c1ccc(C(=C2C=CC(=[N+](C)C)C=C2)c2ccc(N(C)C)cc2)cc1,3.62 (active)
16,Cn1cnc2c1c(=O)[nH]c(=O)n2C,0.94
17,COc1ccc(CCN(C)CCCC(C#N)(c2ccc(OC)c(OC)c2)C(C)C)cc1OC (stereo not drawn),1.29
18,O=c1oc2c(O)c(O)cc3c(=O)oc4c(O)c(O)cc1c4c23,0.99
19,CN(C)CCc1c[nH]c2ccc(CS(=O)(=O)N3CCCC3)cc12,1.06

row,SMILES,red/green cell ratio (normalised)
1,COc1cc([C@H]2Oc3cc([C@H]4Oc5cc(O)cc(O)c5C(=O)[C@@H]4O)ccc3O[C@@H]2CO)ccc1O,0.97
2,C/C=C(/C(=C/C)c1ccc(O)cc1)c1ccc(O)cc1,1.38
3,O=C(O)c1cn(-c2ccc(F)cc2)c2cc(N3CCNCC3)c(F)cc2c1=O,0.95 and 0.88
4,CN1C(C(=O)Nc2ccccn2)=C(O)c2sccc2S1(=O)=O,0.82
5,COC(=O)Nc1nc2ccc(S(=O)c3ccccc3)cc2[nH]1 (stereo not drawn),0.97
6,NCC1CCC(C(=O)O)CC1 (stereo not drawn),1.26
7,NC(CO)C(=O)NNCc1ccc(O)c(O)c1O (stereo not drawn),1.1
8,Nc1nc(=S)c2[nH]cnc2[nH]1,1.29
9,O=c1c(-c2ccc(O)cc2)coc2cc(O)cc(O)c12,0.95
10,CC1(C)NC(=O)N(c2ccc([N+](=O)[O-])c(C(F)(F)F)c2)C1=O,1.15
11,C1CCC(C(CC2CCCCN2)C2CCCCC2)CC1 (stereo not drawn),0.98
12,N[C@@H](Cc1ccc(O)c(O)c1)C(=O)O,0.88
13,Cc1oncc1C(=O)Nc1ccc(C(F)(F)F)cc1,0.74
14,NS(=O)(=O)c1cc2c(cc1Cl)NC(C(Cl)Cl)NS2(=O)=O (stereo not drawn),1.22
15,CCCOc1ccc2nc(NC(=O)OC)[nH]c2c1,1.06
16,Cc1cc(C2CCCCC2)n(O)c(=O)c1,1.34
17,COC(=O)[C@H](Cc1ccccc1)NC(=O)[C@@H](N)CC(=O)O (H-Asp-Phe-OMe),1.23
18,CC1=CC(=O)c2ccccc2C1=O,0.99
19,CCOC(=O)C1=C[C@]2(CC)CCCN3CCc4c(n1c1ccccc41)[C@@H]32,0.75

# From PubChem BioAssay
